Measured values as given in the supplement of paper PMC8975748.
Counter-ions that a name gives are not always drawn. ± gives the standard deviation of the averaged measurements.

Key:
[1] = test system: Saccharomyces cerevisiae BY4741 SeMeCo community; assay: mean cell size (pixel area) (pixels); higher = larger cells; settings: 10 µM; 24 h; SM minimal medium
Outline: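 In this assay, mean cell pixel area per well was obtained from automated confocal images of paraformaldehyde-fixed yeast analysed in Harmony. The cells were a Saccharomyces cerevisiae BY4741 community with four plasmids, each complementing one auxotrophy and carrying a fluorescent marker, grown for 24 h in SM medium with drug at a final 10 µM in 384-well plates. Values are averaged across 3 replicates. Same SeMeCo high-content imaging drug screen: Selleck FDA-approved drugs at 10 µM, 24 h in SM medium, 384-well plates, 3 replicates.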

[2] = test system: Saccharomyces cerevisiae BY4741 SeMeCo community; assay: z-score of prototroph abundance vs DMSO median; higher = larger share of this subpopulation than in DMSO controls; settings: 10 µM; 24 h; SM minimal medium; subpopulation (auxotrophy): Prototroph
Outline: (§1)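 Subpopulation abundance was reported as a z-score against the median of vehicle wells. The Saccharomyces cerevisiae BY4741 community, carrying four plasmids that each restored one auxotrophy and encoded a distinct fluorescent protein, was grown 24 h in minimal SM medium in 384-well plates holding library drugs at 10 µM final. Cells were paraformaldehyde-fixed and imaged by automated confocal microscopy, with single-auxotroph fluorescent strains used for thresholds and autofluorescence correction.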

[3] = test system: Saccharomyces cerevisiae BY4741 SeMeCo community; assay: z-score of subpopulation abundance vs DMSO median, subpopulation auxotrophic for M; higher = larger share of this subpopulation than in DMSO controls; settings: 10 µM; 24 h; SM minimal medium; subpopulation (auxotrophy): M
Outline: as §1

[4] = test system: Saccharomyces cerevisiae BY4741 SeMeCo community; assay: z-score of subpopulation abundance vs DMSO median, subpopulation auxotrophic for L; higher = larger share of this subpopulation than in DMSO controls; settings: 10 µM; 24 h; SM minimal medium; subpopulation (auxotrophy): L
Outline: as §1

[5] = test system: Saccharomyces cerevisiae BY4741 SeMeCo community; assay: z-score of subpopulation abundance vs DMSO median, subpopulation auxotrophic for LU; higher = larger share of this subpopulation than in DMSO controls; settings: 10 µM; 24 h; SM minimal medium; subpopulation (auxotrophy): LU
Outline: as §1

[6] = test system: Saccharomyces cerevisiae BY4741 SeMeCo community; assay: z-score of subpopulation abundance vs DMSO median, subpopulation auxotrophic for LM; higher = larger share of this subpopulation than in DMSO controls; settings: 10 µM; 24 h; SM minimal medium; subpopulation (auxotrophy): LM
Outline: as §1

[7] = test system: Saccharomyces cerevisiae BY4741 SeMeCo community; assay: z-score of subpopulation abundance vs DMSO median, subpopulation auxotrophic for HM; higher = larger share of this subpopulation than in DMSO controls; settings: 10 µM; 24 h; SM minimal medium; subpopulation (auxotrophy): HM
Outline: as §1

[8] = test system: Saccharomyces cerevisiae BY4741 SeMeCo community; assay: z-score of subpopulation abundance vs DMSO median, subpopulation auxotrophic for HU; higher = larger share of this subpopulation than in DMSO controls; settings: 10 µM; 24 h; SM minimal medium; subpopulation (auxotrophy): HU
Outline: as §1

[9] = test system: Saccharomyces cerevisiae BY4741 SeMeCo community; assay: z-score of subpopulation abundance vs DMSO median, subpopulation auxotrophic for UM; higher = larger share of this subpopulation than in DMSO controls; settings: 10 µM; 24 h; SM minimal medium; subpopulation (auxotrophy): UM
Outline: as §1

[10] = test system: Saccharomyces cerevisiae BY4741 SeMeCo community; assay: z-score of subpopulation abundance vs DMSO median, subpopulation auxotrophic for HL; higher = larger share of this subpopulation than in DMSO controls; settings: 10 µM; 24 h; SM minimal medium; subpopulation (auxotrophy): HL
Outline: as §1

[11] = test system: Saccharomyces cerevisiae BY4741 SeMeCo community; assay: z-score of subpopulation abundance vs DMSO median, subpopulation auxotrophic for HLU; higher = larger share of this subpopulation than in DMSO controls; settings: 10 µM; 24 h; SM minimal medium; subpopulation (auxotrophy): HLU
Outline: as §1

[12] = test system: Saccharomyces cerevisiae BY4741 SeMeCo community; assay: z-score of subpopulation abundance vs DMSO median, subpopulation auxotrophic for HLM; higher = larger share of this subpopulation than in DMSO controls; settings: 10 µM; 24 h; SM minimal medium; subpopulation (auxotrophy): HLM
Outline: as §1

[13] = test system: Saccharomyces cerevisiae BY4741 SeMeCo community; assay: z-score of subpopulation abundance vs DMSO median, subpopulation auxotrophic for HUM; higher = larger share of this subpopulation than in DMSO controls; settings: 10 µM; 24 h; SM minimal medium; subpopulation (auxotrophy): HUM
Outline: as §1

[14] = test system: Saccharomyces cerevisiae BY4741 SeMeCo community; assay: z-score of subpopulation abundance vs DMSO median, subpopulation auxotrophic for LUM; higher = larger share of this subpopulation than in DMSO controls; settings: 10 µM; 24 h; SM minimal medium; subpopulation (auxotrophy): LUM
Outline: as §1

[15] = test system: Saccharomyces cerevisiae BY4741 SeMeCo community; assay: z-score of subpopulation abundance vs DMSO median, subpopulation auxotrophic for HLUM; higher = larger share of this subpopulation than in DMSO controls; settings: 10 µM; 24 h; SM minimal medium; subpopulation (auxotrophy): HLUM
Outline: as §1

[16] = test system: Saccharomyces cerevisiae BY4741 SeMeCo community; assay: z-score of subpopulation abundance vs DMSO median, subpopulation auxotrophic for U; higher = larger share of this subpopulation than in DMSO controls; settings: 10 µM; 24 h; SM minimal medium; subpopulation (auxotrophy): U
Outline: as §1

[17] = test system: Saccharomyces cerevisiae BY4741 SeMeCo community; assay: z-score of subpopulation abundance vs DMSO median, subpopulation auxotrophic for H; higher = larger share of this subpopulation than in DMSO controls; settings: 10 µM; 24 h; SM minimal medium; subpopulation (auxotrophy): H
Outline: as §1

Compound | mean cell size [1] | z-score of prototroph abundance [2] | z-score of subpopulation abundance [3] | z-score of subpopulation abundance [4] | z-score of subpopulation abundance [5] | z-score of subpopulation abundance [6] | z-score of subpopulation abundance [7] | z-score of subpopulation abundance [8] | z-score of subpopulation abundance [9] | z-score of subpopulation abundance [10] | z-score of subpopulation abundance [11] | z-score of subpopulation abundance [12] | z-score of subpopulation abundance [13] | z-score of subpopulation abundance [14] | z-score of subpopulation abundance [15] | z-score of subpopulation abundance [16] | z-score of subpopulation abundance [17]
Oc1ccc(Cl)c2cccnc12 [Cloxiquine] | 14.28 ± 0.12 | -17.6 | 5.82 | -1.33 | 6.41 | 8.36 | 26.6 | 11.8 | 6.45 | 17.4 | 17.6 | 64 | 14.5 | 22.1 | 43.7 | – | –
CO/N=C(\C(=O)N[C@@H]1C(=O)N2C(C(=O)O)=C(COC(N)=O)CS[C@H]12)c1ccco1 [Cefuroxime sodium] | 12.47 ± 0.073 | – | 0.78 | -0.97 | -1.06 | -0.79 | -0.58 | -0.93 | – | -0.76 | -1.34 | -1.17 | -0.92 | -0.31 | -0.98 | 0.58 | -1.01
CC(=O)O[C@H]1C[C@@]2(C)[C@@H](C[C@@H](O)[C@H]3[C@@]4(C)CC[C@@H](O)[C@@H](C)[C@@H]4CC[C@@]32C)/C1=C(\CCC=C(C)C)C(=O)O [Fusidate Sodium] | 12.64 ± 0.067 | -0.65 | 0 | -0.11 | 0.21 | -0.02 | 0.57 | 2 | -0.27 | 1.13 | 1.2 | 1.04 | 1.17 | -0.25 | -0.08 | – | 1.44
C[C@@H](O)[C@H]1C(=O)N2C(C(=O)O)=C([C@H]3CCCO3)S[C@H]12 [Faropenem Sodium] | 12.39 ± 0.088 | -1.08 | 0.61 | -0.03 | 0.29 | -0.23 | 0.48 | 0.81 | 1.27 | – | 0.66 | -0.7 | 0.59 | 0.85 | -0.05 | – | 0.32
c1cnc(N2CCN(Cc3ccc4c(c3)OCO4)CC2)nc1 [Piribedil] | 12.6 ± 0.18 | -0.35 | 0.35 | 0.51 | 0.48 | 0.32 | 0.27 | -0.25 | -0.82 | 0.51 | 0.22 | 1.03 | -0.11 | – | -0.28 | 0.44 | 0.27
Cc1nc(=O)c2cc(CN(C)c3ccc(C(=O)N[C@@H](CCC(=O)O)C(=O)O)s3)ccc2[nH]1 [Raltitrexed] | 13.1 ± 0.36 | 1.91 | 0.3 | -0.42 | -1.62 | -0.75 | -0.66 | -2.1 | -2.8 | -0.37 | -0.94 | -0.97 | -1.9 | – | -1.38 | -1.11 | -0.94
CN(Cc1cnc2nc(N)nc(N)c2n1)c1ccc(C(=O)N[C@@H](CCC(=O)O)C(=O)O)cc1 [Methotrexate disodium] | 15.01 ± 0.07 | 0.74 | -6.18 | -0.58 | -3.33 | -1.46 | 1.68 | -1.36 | -5.52 | – | 0.91 | 14.3 | -2.01 | – | 19.8 | -4.34 | 15.3
CNCC[C@H](Oc1cccc2ccccc12)c1cccs1 [Duloxetine HCl] | 12.5 ± 0.21 | 0.65 | 0.4 | -0.57 | -0.43 | -0.49 | 0 | -1.13 | – | – | -0.74 | -0.84 | -0.47 | – | 0.03 | -0.11 | -0.45
Oc1cccc(O)c1 [Resorcinol] | 12.4 ± 0.22 | 0.94 | -0.66 | -0.23 | -1.33 | -0.4 | -0.29 | -0.64 | -0.77 | -0.43 | 0 | -0.64 | -0.96 | – | -0.65 | 0.1 | -0.05
CC[C@H](C)C(=O)O[C@H]1C[C@H](O)C=C2C=C[C@H](C)[C@H](CC[C@@H](O)C[C@@H](O)CC(=O)O)[C@H]21 [Pravastatin] | 12.2 ± 0.19 | -1.08 | 0.52 | -0.43 | 0.89 | 0.2 | 0.47 | 1.19 | 1.36 | 0.42 | -0.44 | -0.51 | 1.56 | – | -0.51 | 1.19 | 0.39
CCOC(=O)c1ccc(N)cc1 [Benzocaine] | 12.5 ± 0.19 | 0.6 | 1.02 | -0.13 | -1.24 | 0.32 | 0.67 | -1.28 | -0.58 | -1.2 | -0.97 | -0.02 | -0.48 | – | -0.38 | -1.34 | 0.27
COC(=O)Nc1nc2cc(Sc3ccccc3)ccc2[nH]1 [Fenbendazole] | 12.3 ± 0.23 | 0.03 | 0.61 | 0.52 | -0.67 | 0.66 | 0.22 | -0.37 | 0.27 | 0.48 | -0.08 | -0.31 | 0.36 | 0.53 | -0.28 | – | 0.06
O=C(N[C@H](CO)[C@H](O)c1ccc([N+](=O)[O-])cc1)C(Cl)Cl [Chloramphenicol] | 12.5 ± 0.17 | -0.39 | 0.86 | 0.12 | -0.22 | 0.1 | -0.25 | 0.66 | -0.39 | 0.18 | -0.24 | 0.01 | 0.42 | 0.23 | 0.45 | – | -0.01
NC(=O)N1c2ccccc2C=Cc2ccccc21 [Carbamazepine] | 12.5 ± 0.21 | 0.13 | -0.29 | 0.25 | -0.08 | 0.14 | -0.61 | -0.56 | -0.23 | -0.72 | 0.32 | 0.02 | -0.5 | – | -0.25 | – | -0.43
COc1cc(Cc2cnc(N)nc2N)cc(OC)c1OC [Trimethoprim] | 12.4 ± 0.14 | – | 0.01 | 0.44 | 0.14 | -0.07 | -0.06 | 0 | 0.07 | -0.46 | 0.25 | -0.6 | -0.12 | 0.27 | -0.22 | – | -0.5
CN(C)CCC=C1c2ccccc2C(C)(C)c2ccccc21 [Melitracen hydrochloride] | 12 ± 0.24 | 1 | -0.28 | -0.61 | -0.8 | -0.58 | -0.45 | -0.73 | -0.21 | -1.23 | -1.72 | -1.11 | -0.78 | -0.83 | -0.56 | – | -1.7
C#CCN[C@@H]1CCc2ccccc21 [Rasagiline Mesylate] | 12.49 ± 0.065 | 0.23 | 0.65 | 1.22 | 0.5 | 0.42 | -0.43 | -0.74 | – | 0.37 | 0.21 | -0.04 | -0.47 | – | 0.44 | -0.4 | 0.22
N=C(N)NC(=O)c1nc(Cl)c(N)nc1N [Amiloride HCl] | 12.59 ± 0.11 | -0.41 | 1.46 | 1.94 | -0.38 | 3.94 | 1.25 | -2.41 | -1.89 | 1.51 | -0.5 | 3.24 | -1.69 | – | 0.53 | -1.58 | 0.83
Clc1ccc(COC(Cn2ccnc2)c2ccc(Cl)cc2Cl)cc1 (centres undefined) [Econazole] | 11.9 ± 0.17 | -7.96 | -1.6 | -1.62 | -0.93 | -1.56 | 2.71 | 5.61 | 9.39 | – | 4.6 | 17.3 | 4.19 | 3.58 | – | 0.12 | 20.3
CC[C@H](C)C(=O)O[C@H]1C[C@@H](C)C=C2C=C[C@H](C)[C@H](CC[C@@H]3C[C@@H](O)CC(=O)O3)[C@H]21 [Lovastatin] | 11.9 ± 0.13 | – | 0.85 | -0.96 | 0.16 | -0.13 | 0.4 | 0.59 | 1.08 | 0.97 | 0.37 | 0.86 | 1.12 | 0.48 | – | 0.87 | -0.06
